Screening data deposited in PubChem by Johns Hopkins Ion Channel Center.
KCNQ2 pot: potentiators of rat KCNQ2 potassium channel. O88943. CHO-K1 KCNQ2, FluxOR thallium flux fluorescence; stronger effect = higher value. B-score at 10 µM. 0.54% of 310,000 active;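 active = fluorescence ratio B-score at least 3 SD of library B-scores, with initial fluorescence B-score within 3 of them, cut at about 5.3 in these data; same plate scores as AID 2156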;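 note: B-score of peak minus minimum over baseline fluorescence ratio after K+ and Tl+ stimulus; positive B-score means potentiation of KCNQ2 with more thallium influx and brighter signal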
Target sequence (O88943 whole entry, looked up): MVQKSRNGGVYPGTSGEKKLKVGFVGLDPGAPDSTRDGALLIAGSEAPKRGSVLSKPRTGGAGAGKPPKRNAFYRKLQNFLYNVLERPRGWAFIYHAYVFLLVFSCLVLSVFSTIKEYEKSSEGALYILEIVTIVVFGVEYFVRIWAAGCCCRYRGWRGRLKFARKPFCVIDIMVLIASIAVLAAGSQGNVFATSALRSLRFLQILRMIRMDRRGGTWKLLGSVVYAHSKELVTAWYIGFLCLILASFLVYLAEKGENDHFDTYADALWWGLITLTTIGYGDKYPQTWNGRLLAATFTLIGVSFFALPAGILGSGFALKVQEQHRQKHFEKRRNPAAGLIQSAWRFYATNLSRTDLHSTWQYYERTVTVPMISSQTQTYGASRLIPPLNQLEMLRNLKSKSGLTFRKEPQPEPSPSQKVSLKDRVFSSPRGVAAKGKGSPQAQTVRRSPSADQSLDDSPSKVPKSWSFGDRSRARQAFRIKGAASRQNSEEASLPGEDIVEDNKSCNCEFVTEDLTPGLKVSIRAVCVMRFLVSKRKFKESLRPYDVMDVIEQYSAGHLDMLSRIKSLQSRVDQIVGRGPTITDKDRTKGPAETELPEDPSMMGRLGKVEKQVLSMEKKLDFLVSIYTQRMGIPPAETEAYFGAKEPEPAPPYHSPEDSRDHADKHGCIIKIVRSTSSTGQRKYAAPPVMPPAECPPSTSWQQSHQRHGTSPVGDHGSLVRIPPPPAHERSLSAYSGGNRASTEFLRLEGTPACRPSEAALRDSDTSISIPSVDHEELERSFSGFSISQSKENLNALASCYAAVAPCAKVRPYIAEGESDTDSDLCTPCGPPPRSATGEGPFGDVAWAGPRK
KCNQ2 block: blocks the rat KCNQ2 potassium channel; CHO-K1 KCNQ2, FluxOR thallium flux, 20 min; stronger effect = lower value; B-score at 10 µM; AID 2156; O88943; 1.1% of 310,000 active;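 active = fluorescence ratio B-score at most minus 3 library SDs, with starting brightness B-score within 2 library SDs, cut at about -5.5 in these data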
Kir21 confirm: confirmation of mouse Kir2.1 potassium channel inhibitors | 41% of 2,300 active | shares compounds with KCNQ2 pot | AID 2032 | Kir2.1-expressing cells, FluxOR thallium flux fluorescence; stronger effect = lower value | Tl flux remaining, % of negative control (stronger effect = lower value), % at 10 µM;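 active = Primary-screen hit whose thallium flux fell at least 3 control SD below untreated wells in both duplicates, with normal baseline fluorescence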;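 note: 0% = blank wells without stimulus and 100% = stimulated no-compound controls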
HEK293 Tl flux: counter-screen for Kir2.1 inhibitors: effect in parental HEK293 cells | shares compounds with KCNQ2 pot | FluxOR thallium flux fluorescence; 0% = unstimulated blank wells | FluxOR signal as % of negative control (100 = no effect), % at 10 µM | 19% of 2,300 active | AID 2105;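 active = dye signal at least 3 control SD above or below untreated wells in both duplicates, raw fluorescence within 3, either direction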;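 note: percent is based on the flux ratio of peak minus minimum fluorescence over baseline F0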
CHO-K1 Tl ctr: counter-screen for KCNQ2 potentiators: effect in parental CHO-K1 cells; 43% of 1,200 active; FluxOR thallium flux fluorescence; zero = vehicle mean+3SD, 100% = vehicle-minus-blank window; activity increase over 3SD of controls, % at 10 µM; AID 2282; shares compounds with KCNQ2 pot;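 active = signal rise of at least 3 SD above the untreated control mean, in both duplicate wells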;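 note: counter screen of KCNQ2 potentiator hits so any rise reflects channel-independent effects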
KCNQ1 sel pot: human KCNQ1 counter-target activity of KCNQ2 potentiators; 28% of 1,200 active; activation over 3SD threshold, % at 10 µM; CHO KCNQ1 stable, FluxOR thallium flux fluorescence; beyond 3SD, as % of vehicle-control signal; AID 2283; shares compounds with KCNQ2 pot;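 active = fluorescence ratio rise of at least 3 SD of vehicle wells above their mean, in both replicate wells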;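 note: 0% = vehicle mean plus 3 SD and 100% = vehicle minus unstimulated blank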
KCNQ2 pot confirm: rat KCNQ2 channel potentiator confirmation; potentiation, less the hit threshold, % at 10 µM; CHO-KCNQ2 cells, FluxOR thallium flux fluorescence; 68% of 1,200 active; shares compounds with KCNQ2 pot;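 active = fluorescence ratio rising 3 SD or more over the vehicle control mean in both replicates, plus primary screen hit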;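 note: peak minus minimum thallium fluorescence divided by baseline after K/Tl stimulus; 0% = vehicle mean plus 3 SD and 100% = vehicle minus unstimulated blank difference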
Kir21 spec: tests whether KCNQ2 potentiators also affect mouse Kir2.1. activity over 3SD threshold, % at 10 µM. 2% of 1,200 active. HEK293 Kir2.1, FluxOR thallium flux fluorescence. shares compounds with KCNQ2 pot;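 active = fluorescence ratio rise of at least 3 SD above the vehicle-control mean, seen in both replicates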;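 note: 0% = vehicle mean plus 3 SD and 100% = vehicle minus no-stimulus blank window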
KCNQ2 W236L MoA: rat KCNQ2 W236L mutant potentiation by KCNQ2 potentiators. current increase over 3SD of negative controls (%), stronger effect = higher value, % at 25 µM. CHO KCNQ2-W236L, automated patch clamp current. shares compounds with KCNQ2 pot. 10% of 940 active;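 active = current increase at least 3 SD of the untreated controls above them in both duplicate recordings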
* hit, by the source's call; i = inactive; . = no result shown. Only some compounds are listed: those with a hit (about 1.6% of all), similar ones and a draw of the others.

SMILES	KCNQ2 pot	KCNQ2 block	Kir21 confirm	HEK293 Tl flux	others
C/C(N)=C(/C#N)C(=O)CSc1nc2ccccc2c(=O)n1Cc1ccc(C)cc1	.	i	.	.
Cc1ccc(N(C(=O)c2snc(C(N)=O)c2N)C(C(=O)NCc2ccccc2)c2ccncc2)c(C)c1 (centres undefined)	1.6	i	.	.
NC(=NCCc1c[nH]c2ccccc12)NC(=O)c1ccc(F)cc1	0.4	i	34%*	i
CC(C)C(c1nnnn1C1CCCCC1)N1CCc2ccccc21 (centres undefined)	.	i	.	.
C=CCn1c(=S)[nH]c2cc(C(=O)Nc3ccc(F)cc3)ccc2c1=O	.	i	.	.
CCn1c(=O)c(C(=O)NCCc2ccc(OC)c(OC)c2)c(O)c2ccccc21	.	i	.	.
O=[N+]([O-])c1cccc(NC(=S)N2CCc3ccccc32)c1	0.44	i	.	.
S=c1[nH]nc(-c2ccco2)n1/N=C/C(Cl)=C/c1ccccc1	7.2*	i	i	129%*	CHO-K1 Tl ctr=-21;KCNQ1 sel pot=-16;KCNQ2 pot confirm=-3;Kir21 spec=-36;KCNQ2 W236L MoA=i
O=C(NCc1cnc2ccccn12)C1CCC(=O)N(Cc2cccc(F)c2)C1 (centres undefined)	0.1	i	.	.
Cc1ccc(-n2nnnc2SCC(=O)NC2CCCc3ccccc32)cc1 (centres undefined)	.	i	.	.
O=C(Nc1ccc(-n2cnnn2)cc1)C1CCC1	.	i	.	.
COc1ccccc1C(=O)NC(C(=O)NCCc1nc2ccccc2[nH]1)=C(C)C	0.18	i	.	.
CN(c1ccc(Cl)cc1)c1cc(=O)n(C)c2ccccc12	.	i	i	i
Oc1c(CN2CCN(c3ccccn3)CC2)cc(Cl)c2cccnc12	11*	i	i	146%*	CHO-K1 Tl ctr=4.1*;KCNQ1 sel pot=-5;KCNQ2 pot confirm=24*;Kir21 spec=-25;KCNQ2 W236L MoA=i
COc1ccccc1N1CCN(C(=O)NCc2cccc(C(F)(F)F)c2)CC1	7*	i	i	i	CHO-K1 Tl ctr=-2;KCNQ1 sel pot=-10;KCNQ2 pot confirm=-5;Kir21 spec=-16;KCNQ2 W236L MoA=i
CCc1nc(C)cn1S(=O)(=O)c1cc(Br)c(C)cc1OC	.	i	35%*	i
NS(=O)(=O)c1c(Sc2ccccc2C(=O)O)ccc2ccccc12	3.9	i	.	.
CC(C)=CCC/C(C)=C/CC(C)(C)CNCCN1CCNCC1	.	i	i	i
CCc1ccc(NS(=O)(=O)c2ccc3c(c2)CCN3C(=O)CCC(=O)O)cc1	.	i	.	.
COc1cc(Cl)cc2c1Sc1ccccc1/C2=C/CCN(C)C	-7	-7*	36%*	i
O=C(NCCS(=O)(=O)NCc1cccnc1)c1ccccc1	0.48	i	.	.
O=C(NCc1ccc(F)cc1)C(c1ccccc1)c1ccccc1	.	i	.	.
Nc1cc(-c2ccc(Br)cc2)nn1S(=O)(=O)c1cccc2nsnc12	6.9*	i	i	i	CHO-K1 Tl ctr=20*;KCNQ1 sel pot=-11;KCNQ2 pot confirm=-4;Kir21 spec=-42
O=C(COC(=O)c1ccccc1)Nc1cc(Cl)ccc1Oc1ccccc1	.	i	.	.
CC(C)Cc1nc(SCC(=O)N2CCCCC2)c2c(=O)n(C)c(=O)n(C)c2n1	27*	i	i	i	CHO-K1 Tl ctr=-24;KCNQ1 sel pot=-5;KCNQ2 pot confirm=121*;Kir21 spec=-16;KCNQ2 W236L MoA=i
SMILES	KCNQ2 pot	KCNQ2 block	Kir21 confirm	HEK293 Tl flux	others
CC1CCCC(C)N1C(=O)COC(=O)Cc1c[nH]c2ccccc12 (centres undefined)	.	i	.	.
COc1ccc(CCNC(=O)c2cn3ccc(C)cc3n2)cc1OC	.	i	.	.
Cc1nnc(NC(=O)c2nc(S(=O)(=O)Cc3ccccc3)ncc2Cl)s1	14*	i	i	i	CHO-K1 Tl ctr=3.1*;KCNQ1 sel pot=46*;KCNQ2 pot confirm=58*;Kir21 spec=-29;KCNQ2 W236L MoA=23%*
Cc1ccc(NC(=O)CC(O)(C(F)(F)F)C(F)(F)F)cc1	9.7*	i	i	i	CHO-K1 Tl ctr=-6;KCNQ1 sel pot=-13;KCNQ2 pot confirm=36*;Kir21 spec=-23;KCNQ2 W236L MoA=3.0%*
CCN/C=C(\C#N)S(=O)(=O)c1ccc(Br)cc1	.	i	.	.
Cc1ccc(-c2c[n+](Cc3ccc(Cl)c(Cl)c3)c3n2CCC3)cc1	0.83	i	.	.
CC1CCCCN1C(=O)c1ccc(Br)o1 (centres undefined)	0.01	i	.	.
O=C(CC(c1ccccc1)c1ccccc1)NCC1CCCO1 (centres undefined)	.	i	.	.
Cc1cc(C)c(C)c(OCCNCc2ccccc2)c1	.	i	.	.
N#C/C(=N\Nc1ccc(Cl)c(Cl)c1)C(=O)C1CC1	6.6*	i	i	i	CHO-K1 Tl ctr=13*;KCNQ1 sel pot=-11;KCNQ2 pot confirm=-1;Kir21 spec=-34;KCNQ2 W236L MoA=i
O=C(Cc1ccc(Br)cc1)Nc1ccccc1N1CCCC1	18*	i	i	i	CHO-K1 Tl ctr=-32;KCNQ1 sel pot=-28;KCNQ2 pot confirm=52*;Kir21 spec=-56;KCNQ2 W236L MoA=i
O=C(Nc1ccc(F)cc1)C1CCC(CNc2c(N3CCCCC3)c(=O)c2=O)CC1 (centres undefined)	.	i	.	.
CCC(=O)N1CCc2cc(S(=O)(=O)NC(C(=O)N3CCN(c4ccc(F)cc4)CC3)C(C)C)ccc21 (centres undefined)	0.19	i	.	.
O=C1COc2ccc(S(=O)(=O)CCC(=O)NC3CCCCC3)cc2N1	0.2	i	.	.
COc1ccccc1C(=O)NC(CCSC)C(=O)OC(C)C(N)=O (centres undefined)	1.4	i	.	.
Cc1cccn2c(=O)c3cc(S(=O)(=O)c4ccc(Br)cc4)c(=N)n(C4CCCC4)c3nc12	0.14	i	i	i
Cc1c(NC(=S)NC(=O)C2CCCCC2)c(=O)n(-c2ccccc2)n1C	.	i	.	.
Cc1cc(C)c(OCCCCNCc2ccccc2)c(Cl)c1	.	i	12%*	i
CCOC(=S)NC(=O)c1sc2ccccc2c1Cl	21*	i	i	356%*	CHO-K1 Tl ctr=-2;KCNQ1 sel pot=-6;KCNQ2 pot confirm=62*;Kir21 spec=-37;KCNQ2 W236L MoA=i
O=C(c1cccnc1)N1CCN(c2c(Cl)cccc2[N+](=O)[O-])CC1	2	i	.	.
CC1CN(C(=O)CCC(=O)NCCCN2CCN(Cc3ccccc3)CC2)c2cc(Cl)ccc2O1 (centres undefined)	.	i	61%*	i
Cc1ccc(CNC(=O)[C@H](C)N2C(=O)N3CCc4c([nH]c5ccccc45)[C@@]3(C)C2=O)cc1	0.06	i	.	.
Fc1cccc2sc(Nc3nc4c(F)cccc4s3)nc12	1.3	i	i	i
Cc1ccc(NC(=O)CSCC(=O)Nc2ccccc2N2CCCC2)cc1	1.4	i	74%*	74%*
C/C=C/c1ccc(OCC(O)CN(C)Cc2ccc(SC)cc2)c(OC)c1 (centres undefined)	.	i	i	i
